A selection: hits, their analogues and other compounds. The true share with any hit is near 3.5%.
Giardia FBPA inh-1: qHTS Assay for Inhibitors of Fructose-1,6-bisphosphate Aldolase from Giardia Lamblia | Potency, µM (doses to about 59.6 µM), for the others: top-dose activity, negative = inhibition, hits mostly inhibitors | purified Giardia FBPA | 290,000 tested, 0.71% active; also: % is scaled to controls: 0 for no effect and ±100 for the full control effect; nearly all actives have a fitted effect of over 55% in size
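Giardia FBPA (40 nM reagent) was preincubated 10 min at RT with compound (up to 57.5 uM final), then substrate plus GAPDH/TPI/NAD/arsenate coupling system with diaphorase/resazurin was added; resorufin fluorescence (525/598 nm) was read after 20 min.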
NS1 function inh: qHTS Assay for Inhibitors of Influenza NS1 Protein Function; 270,000 tested, 0.4% active; Potency, µM (top dose mostly 46.1 µM), for inactives: top-dose activity, positive = more growth; calls by dose curve; also: actives are rising curves; nearly all actives have a fitted effect of over 50% in size
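A cell-based growth assay was used: compounds that relieve NS1-induced slow growth of budding yeast raise OD600. Assay medium was yeast nitrogen base with ammonium sulphate and -URA supplement, pH 6.0, with 2% galactose.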
LmPK inh: qHTS Assay for Inhibitors of Leishmania Mexicana Pyruvate Kinase (LmPK). Q27686. purified LmPK, Kinase-Glo ATP luminescence, 1 h. Potency, µM (series often up to 57.5 µM), inactives show top-dose activity change, negative = inhibition, usual class: inhibitors. 290,000 tested, 0.37% active. AID 1721, 2009; also: % is scaled to controls: 0 for no effect and ±100 for the full control effect
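Pyruvate kinase activity monitored as ATP production (luciferase luminescence). Conditions: 0.1 nM enzyme, 0.5 mM PEP, 0.1 mM ADP, 1 h, RT; normalized against uninhibited and no-enzyme wells.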
Sm TGR block: qHTS Assay for the Inhibitors of Schistosoma Mansoni Peroxiredoxins; Schistosoma mansoni thioredoxin glutathione reductase (TGR), Q962Y6; purified TGR, DTNB reduction, TNB absorbance 405 nm; Potency, µM (doses to about 114 µM), for the others: top-dose activity change, negative = inhibition, most hits filed as inhibitors; 360,000 tested, 3% active; also: % is scaled to controls: 0 for no effect and ±100 for the full control effect; nearly all actives have a fitted effect of over 60% in size
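First, TGR (20 nM dispensed) and NADPH were mixed with compound. Second, a 15 min room-temperature incubation followed. Third, further NADPH and then DTNB were added to start the reaction. Finally, TNB absorbance was monitored kinetically.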
TbPYK inhibitor: qHTS of Trypanosoma Brucei Inhibitors. TbPYK enzyme, Kinase-Glo Plus ATP luminescence, 45 min. Potency, µM (series often up to 76.8 µM), inactives show top-dose activity, negative = inhibition, actives largely listed as inhibitors. pyruvate kinase (Trypanosoma brucei), Q57TT1. 410,000 tested, 0.12% active; also: % is scaled to controls: 0 for no effect and ±100 for the full control effect; nearly all actives have a fitted effect of over 50% in size
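Screened from lowest to highest concentration, compounds were pinned into TbPYK/substrate mixtures, and ADP (130 uM final) was added. Plates sat at room temperature for 45 min prior to Kinase-Glo Plus detection by luminescence.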
RE007 growth inh: qHTS Assay for Inhibitors of the HIV-1 protein Vpr | S. pombe RE007 Vpr strain, BacTiter-Glo ATP luminescence, 24 h | Potency, µM (titrated, usually from 92.2 µM), for the others: top-dose activity change, negative = less growth, most hits filed as inhibitors | 360,000 tested, 0.21% active; active = well fitted falling curve with a large enough effect; inconclusive = small, poorly fitted or top-dose-only effect; inactive = no such curve, though single readings can be large or run the other way; also: % is scaled to controls: 0 for no effect and ±100 for the full control effect; nearly all actives have a fitted effect of over 50% in size
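Fission yeast RE007 carrying one integrated HIV-1 vpr copy, seeded at OD 0.01 in PMG+AL medium with 23 nL pinned compound. Grown 24 h at 30 degrees; viability read by BacTiter-Glo luminescence after 5 min.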
Giardia growth: qHTS Assay for Inhibitors of Fructose-1,6-bisphosphate Aldolase from Giardia Lamblia: Giardia lamblia growth inhibition. shares compounds with Giardia FBPA inh-1. Giardia lamblia trophozoite growth inhibition. Potency, µM (titrated, usually from 57.5 µM), without a hit: top-dose activity change, negative = inhibition, hits mostly inhibitors. AID 2785, 2010. 1,500 tested, 5% active;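 also: trophozoites exposed to compound for 48 h at 37 °C; % is scaled to controls: 0 for no effect and ±100 for the full control effect; nearly all actives have a fitted effect of over 70% in size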
Mammal cell tox: qHTS Assay for Inhibitors of Fructose-1,6-bisphosphate Aldolase from Giardia Lamblia: Mammalian cellular toxicity; 1,500 tested, 4% active; AID 2786, 2010; shares compounds with Giardia FBPA inh-1; Potency, µM (series often up to 57.5 µM), for the others: at the highest dose viability change, negative = toxicity, most hits filed as inhibitors; mammalian cell viability counter-screen, qHTS;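 also: Chinese hamster ovary cells used as mammalian cytotoxicity surrogate; viability measured as cellular ATP by luminescence; compound exposure lasted 48 h before reading; % is scaled to controls: 0 for no effect and ±100 for the full control effect; nearly all actives have a fitted effect of over 60% in size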
Giardia FBPA inh-2: qHTS Assay for Inhibitors of Fructose-1,6-bisphosphate Aldolase from Giardia Lamblia: Primary screen confirmation; purified Giardia aldolase enzyme activity, qHTS; 1,500 tested, 5% active; shares compounds with Giardia FBPA inh-1; Potency, µM (top dose mostly 57.5 µM), for inactives: at the top dose activity change, negative = inhibition, usual class: inhibitors; also: % is scaled to controls: 0 for no effect and ±100 for the full control effect; nearly all actives have a fitted effect of over 45% in size
Rabbit FBPA inh: qHTS Assay for Inhibitors of Fructose-1,6-bisphosphate Aldolase from Giardia Lamblia: Rabbit FBPA Selectivity; shares compounds with Giardia FBPA inh-1; Rabbit muscle FBPA enzyme inhibition, selectivity counter-screen; Potency, µM (doses to about 57.5 µM), inactives show top-dose activity, negative = inhibition, most hits filed as inhibitors; 1,500 tested, 4% active; AID 2794, 2010; also: % is scaled to controls: 0 for no effect and ±100 for the full control effect; nearly all actives have a fitted effect of over 60% in size
Target sequence (P00883 whole entry, looked up): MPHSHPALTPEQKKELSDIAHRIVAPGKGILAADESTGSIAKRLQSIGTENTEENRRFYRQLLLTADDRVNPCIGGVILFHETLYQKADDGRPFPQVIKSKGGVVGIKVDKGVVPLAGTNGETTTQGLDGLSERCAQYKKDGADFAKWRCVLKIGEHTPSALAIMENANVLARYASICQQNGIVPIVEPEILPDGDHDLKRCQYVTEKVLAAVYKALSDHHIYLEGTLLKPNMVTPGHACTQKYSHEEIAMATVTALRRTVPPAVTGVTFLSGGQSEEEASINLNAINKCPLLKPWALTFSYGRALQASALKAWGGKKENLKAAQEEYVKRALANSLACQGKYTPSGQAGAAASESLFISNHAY
GAPDH counter: qHTS Assay for Inhibitors of Fructose-1,6-bisphosphate Aldolase from Giardia Lamblia: Coupling assay counterscreen confirmation; 1,500 tested, 6% active; GAPDH coupling enzyme counterscreen, biochemical, qHTS; Potency, µM (titrated, usually from 57.5 µM), inactives show at the top dose activity change, negative = inhibition, most hits filed as inhibitors; shares compounds with Giardia FBPA inh-1; AID 2795, 2010; also: % is scaled to controls: 0 for no effect and ±100 for the full control effect; nearly all actives have a fitted effect of over 55% in size
* marks the source's active call; other numbers are inactive results; u = inconclusive; x = no result shown; [ ] = remark or other dose. Unless noted, calls follow the shape of the dose curve; as a rule, active = well fitted curve in the direction sought with a large enough effect; inconclusive = small, poorly fitted or top-dose-only effect, or another doubt; inactive = no such curve, though single readings can be large; an effect the other way counts as inactive or inconclusive. Potency is read from the fitted curve at half-maximal effect.

SMILES	Giardia FBPA inh-1	NS1 function inh	LmPK inh	Sm TGR block	TbPYK inhibitor	RE007 growth inh	Giardia growth	Mammal cell tox	Giardia FBPA inh-2	Rabbit FBPA inh	GAPDH counter
Cc1c(C#N)c(O)n(CCO)c(=O)c1N=Nc1ccc2c(c1)COC2=O	19.9µM*	5.8%	-5.2%	-0.4%	-8.9%	-12.2%	u	-5.2%	u	-28.4%	-21.5%
O=C(CCS(=O)(=O)c1ccc(Br)cc1)Nc1ccccc1Cl	14.1%	4.9%	-1.6%	4.0%	1.4%	4.9%	x	x	x	x	x
CCOc1ccc(/C=N/NC(=O)c2ccccc2NC(=O)c2ccc(OC)cc2)cc1	-3.1%	-3.8%	-13.1%	2.2%	-9.6%	-18.2%	x	x	x	x	x
Cc1csc(N/N=C/c2ccccn2)n1	15.8µM*	x	-22.0%[11.5 µM]	-29.7%	-22.6%	u	-6.5%[10.4 µM]	25.1µM*	-3.4%	-0.7%	-10.5%
CCOc1cccc(CC(=O)N2CCc3c([nH]c4ccc(OC)cc34)C2c2ccc(F)cc2)c1OCC (stereo not drawn)	x	x	x	-11.0%	-1.8%	x	x	x	x	x	x
CCC1(C)Cc2ccccc2-c2nc(NN)[nH]c(=O)c21 (stereo not drawn)	22.4µM*	u	3.6%	26.2%	1.1%	0.1%	23.5%	1.8%	0.5%	-23.1%	-27.4%
Cc1ccc(Nc2nnc(SC/C(O)=C(\C#N)c3nc4ccccc4[nH]3)s2)c(C)c1	5.3%	7.9%	5.4%	-9.5%	-11.0%	-6.5%	x	x	x	x	x
O=[N+]([O-])c1cc(CN2CCN(c3cccc(C(F)(F)F)c3)CC2)c2cccnc2c1O	15.8µM*	x	1.6%[11.5 µM]	-26.9%	-6.0%	-7.7%	-16.7%	-28.0%	-9.6%	-19.1%	-21.5%
CCC(Sc1nc2ncccc2[nH]1)C(=O)NCCc1ccccc1 (stereo not drawn)	2.24µM*	3.8%	-9.1%	-5.2%	-2.9%	5.0%	3.6%[10.4 µM]	-0.4%	3.8%	13.2%	-5.6%
COc1cc(Br)c(CNc2cc(C)ccc2C)cc1OC	20µM*	-27.0%	-7.3%	10.5%	-5.6%	-14.8%	-19.4%	-3.2%	-2.7%	6.5%	6.3%
CC1=C(C#N)C(=O)N(C2CCS(=O)(=O)C2)C(=O)/C1=C\c1ccco1 (stereo not drawn)	9.98µM*	18.0%	u	8.91µM*	x	x	11.6%[38.3 µM]	-5.5%	u	u	20.6µM*

Screening data deposited in PubChem by National Center for Advancing Translational Sciences (NCATS).
